# Laboratory results from PubChem BioAssay (NCI).
# The panel holds about 79,000 compounds, 15% with a hit somewhere; the sample as a whole holds those more often. A number with no mark means an inactive call. Calls of active or inactive are those of the source. Rule as the data show it: active = growth inhibition above about 70%; inactive = the rest.
# Key:
# [1] = NCI Yeast Anticancer Drug Screen. Data for the rad52 strain (AID 147);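 also: 0% = growth of vehicle-treated control cultures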; settings: S. cerevisiae rad52 mutant growth inhibition, stronger effect = higher value
# Outline: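 DNA repair-defective yeast; compound exposure; growth scored against vehicle controls.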
# [2] = NCI Yeast Anticancer Drug Screen. Data for the wt1 strain (AID 149);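 also: 0% = growth of vehicle-treated wt1 cultures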; settings: S. cerevisiae wt1 strain (SPY 50644) growth inhibition, stronger effect = higher value
# Outline: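 Each compound is tested on wt1 yeast and the loss of growth versus vehicle gives the inhibition value.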
# [3] = NCI Yeast Anticancer Drug Screen. Data for the rad50EPP+ strain (AID 151);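 also: 0% = growth of vehicle-treated control cultures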; settings: S. cerevisiae rad50 mutant strain, stronger effect = higher value
# Outline: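 rad50EPP+ yeast treated with test compounds. Readout: growth vs vehicle control.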
# [4] = NCI Yeast Anticancer Drug Screen. Data for the mgt1 strain (AID 153); settings: S. cerevisiae mgt1 mutant growth inhibition, stronger effect = higher value
# Outline: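 Growth inhibition relative to vehicle controls was scored for the mgt1 yeast strain after compound exposure.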
# [5] = NCI Yeast Anticancer Drug Screen. Data for the rad50 strain (AID 155);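 also: 0% = growth of vehicle-only cultures of the same strain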; settings: S. cerevisiae rad50 strain growth inhibition, stronger effect = higher value
# Outline: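 Vehicle-treated cultures provide the reference for the growth inhibition reported for compound-exposed, repair-deficient yeast.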
# [6] = NCI Yeast Anticancer Drug Screen. Data for the mec2-1 strain (AID 157); settings: S. cerevisiae mec2-1 strain, stronger effect = higher value
# Outline: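 Growth inhibition is read against vehicle-treated controls after compound exposure of the mec2-1 yeast strain, which is defective in DNA damage repair or cell cycle control.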
# [7] = NCI Yeast Anticancer Drug Screen. Data for the rad14 strain (AID 159);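 also: 0% = growth of vehicle-treated control cultures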; settings: S. cerevisiae rad14 strain growth inhibition, stronger effect = higher value
# Outline: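 Inhibition of growth is reported for a repair-deficient yeast mutant following compound treatment, calculated relative to cultures that received vehicle.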
# [8] = NCI Yeast Anticancer Drug Screen. Data for the sgs1 mgt1 strain (AID 161);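 also: 0% = growth of cultures given vehicle only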; settings: S. cerevisiae sgs1 mgt1 strain, stronger effect = higher value
# Outline: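 This yeast growth screen uses a strain with defined DNA-repair lesions; compound-treated growth is compared with vehicle-treated growth.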
# [9] = NCI Yeast Anticancer Drug Screen. Data for the CLN2oe strain (AID 163);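 also: 0% = growth of vehicle-only control cultures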; settings: S. cerevisiae CLN2oe strain, stronger effect = higher value
# Outline: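 Compound-treated yeast; growth vs vehicle ctrl = % inhibition. Genetically altered strain (cell-cycle control).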
# [10] = NCI Yeast Anticancer Drug Screen. Data for the cln2 rad14 strain (AID 165);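 also: 0% = growth equal to vehicle treated cultures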; settings: S. cerevisiae cln2 rad14 strain, stronger effect = higher value
# Outline: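 Growth inhibition, relative to vehicle-treated controls, is the read-out. The test organism is a yeast strain with defined genetic alterations, cln2 rad14.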
# [11] = NCI Yeast Anticancer Drug Screen. Data for the bub3 strain (AID 167); settings: S. cerevisiae bub3 mutant strain, stronger effect = higher value
# Outline: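 Mutant yeast screening strain plus compound; vehicle-treated cultures serve as the 0% inhibition reference.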
# [12] = NCI Yeast Anticancer Drug Screen. Data for the wt2 strain (AID 169); settings: S. cerevisiae wt2 strain growth inhibition, stronger effect = higher value
# Outline: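 Compound exposure of yeast; growth compared with vehicle controls; inhibition reported.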
# [13] = NCI Yeast Anticancer Drug Screen. Data for the mlh1 strain (AID 171);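 also: 0% = growth of vehicle-treated control cultures of the same strain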; settings: S. cerevisiae mlh1 strain growth inhibition, stronger effect = higher value
# Outline: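 Compounds are applied to a genetically altered yeast strain, and its growth is compared with that of vehicle-treated cultures to give percent inhibition.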
# [14] = NCI Yeast Anticancer Drug Screen. Data for the mlh1 rad18 strain (AID 175); settings: S. cerevisiae mlh1 rad18 strain growth inhibition, stronger effect = higher value
# Outline: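 Cells of a genetically altered yeast strain, deficient in DNA damage repair, were treated with compound. Their growth was then compared with that of vehicle-treated cultures to give inhibition.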
# [15] = NCI Yeast Anticancer Drug Screen. Data for the rad18 strain (AID 177); settings: S. cerevisiae rad18 mutant growth inhibition, stronger effect = higher value
# Outline: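 Compounds are applied to a repair-deficient yeast strain, and growth is compared with that of vehicle-treated cultures to give percent inhibition.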
# [16] = NCI Yeast Anticancer Drug Screen. Data for the sgs1 strain (AID 173);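 also: 0% = growth of vehicle-only control cultures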; settings: S. cerevisiae sgs1 mutant, stronger effect = higher value
# Outline: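 Compounds applied to genetically altered yeast; growth compared with vehicle-treated cultures to give % inhibition.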
# [17] = at 5.0 µM (retest, dose inferred, filed as 0.5)
# [18] = at 50.0 µM (retest, dose inferred, filed as 5.0)
smiles,measurement,setting,value
CC1=CC(=O)C=CC1=Nc1cc(Cl)c(O)c(Cl)c1,growth inhibition,[1]; at 1.2 µM,-39%
same,growth inhibition,[1]; at 3.7 µM,-29%
same,growth inhibition,[1]; at 11.0 µM,7%
same,growth inhibition,[1]; at 33.0 µM,66%
same,growth inhibition,[1]; at 100.0 µM,92% (active)
same,growth inhibition,[2]; at 1.2 µM,-30%
same,growth inhibition,[2]; at 3.7 µM,-24%
same,growth inhibition,[2]; at 11.0 µM,-12%
same,growth inhibition,[2]; at 33.0 µM,52%
same,growth inhibition,[2]; at 100.0 µM,93% (active)
same,growth inhibition,[3]; at 1.2 µM,-31%
same,growth inhibition,[3]; at 3.7 µM,-15%
same,growth inhibition,[3]; at 11.0 µM,-16%
same,growth inhibition,[3]; at 33.0 µM,27%
same,growth inhibition,[3]; at 100.0 µM,70% (active)
same,growth inhibition,[4]; at 1.2 µM,-4%
same,growth inhibition,[4]; at 3.7 µM,4%
same,growth inhibition,[4]; at 11.0 µM,9%
same,growth inhibition,[4]; at 33.0 µM,40%
same,growth inhibition,[4]; at 100.0 µM,94% (active)
same,growth inhibition,[5]; at 1.2 µM,-2%
same,growth inhibition,[5]; at 3.7 µM,8%
same,growth inhibition,[5]; [17],55%
same,growth inhibition,[5]; at 11.0 µM,8%
same,growth inhibition,[5]; at 33.0 µM,62%
same,growth inhibition,[5]; [18],53%
same,growth inhibition,[5]; at 50.0 µM,81.4% (active)
same,growth inhibition,[5]; at 100.0 µM,91% (active)
same,growth inhibition,[6]; at 1.2 µM,-21%
same,growth inhibition,[6]; at 3.7 µM,-16%
same,growth inhibition,[6]; [17],63%
same,growth inhibition,[6]; at 11.0 µM,-4%
same,growth inhibition,[6]; at 33.0 µM,55%
same,growth inhibition,[6]; [18],48%
same,growth inhibition,[6]; at 50.0 µM,79.3% (active)
same,growth inhibition,[6]; at 100.0 µM,93% (active)
same,growth inhibition,[7]; at 1.2 µM,-43%
same,growth inhibition,[7]; at 3.7 µM,-31%
same,growth inhibition,[7]; at 11.0 µM,-30%
same,growth inhibition,[7]; at 33.0 µM,38%
same,growth inhibition,[7]; at 100.0 µM,89% (active)
same,growth inhibition,[8]; [17],-4%
same,growth inhibition,[8]; [18],93% (active)
same,growth inhibition,[8]; at 50.0 µM,83.7% (active)
same,growth inhibition,[9]; at 1.2 µM,-2%
same,growth inhibition,[9]; at 3.7 µM,-9%
same,growth inhibition,[9]; at 11.0 µM,22%
same,growth inhibition,[9]; at 33.0 µM,45%
same,growth inhibition,[9]; at 100.0 µM,90% (active)
same,growth inhibition,[10]; [17],48%
same,growth inhibition,[10]; [18],94% (active)
same,growth inhibition,[10]; at 50.0 µM,77.2% (active)
same,growth inhibition,[11]; at 1.2 µM,7%
same,growth inhibition,[11]; at 3.7 µM,11%
same,growth inhibition,[11]; [17],45%
same,growth inhibition,[11]; at 11.0 µM,8%
same,growth inhibition,[11]; at 33.0 µM,49%
same,growth inhibition,[11]; [18],91% (active)
same,growth inhibition,[11]; at 50.0 µM,83% (active)
same,growth inhibition,[11]; at 100.0 µM,92% (active)
same,growth inhibition,[12]; at 1.2 µM,-31%
same,growth inhibition,[12]; at 3.7 µM,-20%
same,growth inhibition,[12]; at 11.0 µM,-14%
same,growth inhibition,[12]; at 33.0 µM,30%
same,growth inhibition,[12]; at 100.0 µM,94% (active)
same,growth inhibition,[13]; at 1.2 µM,-51%
same,growth inhibition,[13]; at 3.7 µM,-24%
same,growth inhibition,[13]; at 11.0 µM,-21%
same,growth inhibition,[13]; at 33.0 µM,10%
same,growth inhibition,[13]; at 100.0 µM,91% (active)
same,growth inhibition,[14]; [17],40%
same,growth inhibition,[14]; [18],48%
same,growth inhibition,[14]; at 50.0 µM,82% (active)
same,growth inhibition,[15]; at 1.2 µM,-11%
same,growth inhibition,[15]; at 3.7 µM,-10%
same,growth inhibition,[15]; at 11.0 µM,-9%
same,growth inhibition,[15]; at 33.0 µM,60%
same,growth inhibition,[15]; at 100.0 µM,91% (active)
Cc1ccc(NC(Nc2ccc(C)cc2C)=C(C(Cl)=C(Cl)Cl)[N+](=O)[O-])c(C)c1,growth inhibition,[1]; at 1.2 µM,4%
same,growth inhibition,[1]; at 3.7 µM,10%
same,growth inhibition,[1]; at 11.0 µM,78% (active)
same,growth inhibition,[1]; at 33.0 µM,99% (active)
same,growth inhibition,[1]; at 100.0 µM,94% (active)
same,growth inhibition,[2]; at 1.2 µM,2%
same,growth inhibition,[2]; at 3.7 µM,3%
same,growth inhibition,[2]; at 11.0 µM,34%
same,growth inhibition,[2]; at 33.0 µM,99% (active)
same,growth inhibition,[2]; at 100.0 µM,96% (active)
same,growth inhibition,[3]; at 1.2 µM,8%
same,growth inhibition,[3]; at 3.7 µM,10%
same,growth inhibition,[3]; at 11.0 µM,19%
same,growth inhibition,[3]; at 33.0 µM,38%
same,growth inhibition,[3]; at 100.0 µM,71% (active)
same,growth inhibition,[4]; at 1.2 µM,0%
same,growth inhibition,[4]; at 3.7 µM,4%
same,growth inhibition,[4]; at 11.0 µM,21%
same,growth inhibition,[4]; at 33.0 µM,99% (active)
same,growth inhibition,[4]; at 100.0 µM,95% (active)
same,growth inhibition,[5]; at 1.2 µM,1%
same,growth inhibition,[5]; at 3.7 µM,4%
same,growth inhibition,[5]; [17],90% (active)
same,growth inhibition,[5]; at 11.0 µM,72% (active)
same,growth inhibition,[5]; at 33.0 µM,99% (active)
same,growth inhibition,[5]; [18],98% (active)
same,growth inhibition,[5]; at 50.0 µM,98% (active)
same,growth inhibition,[5]; at 100.0 µM,92% (active)
same,growth inhibition,[6]; at 1.2 µM,0%
same,growth inhibition,[6]; at 3.7 µM,5%
same,growth inhibition,[6]; [17],74% (active)
same,growth inhibition,[6]; at 11.0 µM,49%
same,growth inhibition,[6]; at 33.0 µM,99% (active)
same,growth inhibition,[6]; [18],98% (active)
same,growth inhibition,[6]; at 50.0 µM,98.8% (active)
same,growth inhibition,[6]; at 100.0 µM,94% (active)
same,growth inhibition,[7]; at 1.2 µM,2%
same,growth inhibition,[7]; at 3.7 µM,2%
same,growth inhibition,[7]; at 11.0 µM,25%
same,growth inhibition,[7]; at 33.0 µM,99% (active)
same,growth inhibition,[7]; at 100.0 µM,94% (active)
same,growth inhibition,[8]; [17],94% (active)
same,growth inhibition,[8]; [18],99% (active)
same,growth inhibition,[8]; at 50.0 µM,98.9% (active)
same,growth inhibition,[9]; at 1.2 µM,-3%
same,growth inhibition,[9]; at 3.7 µM,-1%
same,growth inhibition,[9]; at 11.0 µM,48%
same,growth inhibition,[9]; at 33.0 µM,99% (active)
same,growth inhibition,[9]; at 100.0 µM,94% (active)
same,growth inhibition,[10]; [17],27%
same,growth inhibition,[10]; [18],98% (active)
same,growth inhibition,[10]; at 50.0 µM,98.7% (active)
same,growth inhibition,[11]; at 1.2 µM,-2%
same,growth inhibition,[11]; at 3.7 µM,-4%
same,growth inhibition,[11]; [17],67%
same,growth inhibition,[11]; at 11.0 µM,30%
same,growth inhibition,[11]; at 33.0 µM,99% (active)
same,growth inhibition,[11]; [18],98% (active)
same,growth inhibition,[11]; at 50.0 µM,98.3% (active)
same,growth inhibition,[11]; at 100.0 µM,91% (active)
same,growth inhibition,[16]; at 1.2 µM,1%
same,growth inhibition,[16]; at 3.7 µM,11%
same,growth inhibition,[16]; at 11.0 µM,70% (active)
same,growth inhibition,[16]; at 33.0 µM,99% (active)
same,growth inhibition,[16]; at 100.0 µM,93% (active)
same,growth inhibition,[14]; [17],96% (active)
same,growth inhibition,[14]; [18],98% (active)
same,growth inhibition,[14]; at 50.0 µM,98.3% (active)
same,growth inhibition,[15]; at 1.2 µM,2%
same,growth inhibition,[15]; at 3.7 µM,7%
same,growth inhibition,[15]; at 11.0 µM,72% (active)
same,growth inhibition,[15]; at 33.0 µM,99% (active)
same,growth inhibition,[15]; at 100.0 µM,92% (active)
